# An excerpt weighted towards active compounds, which were near 7.7% of everything screened.
# RE007 growth inh: less growth of the S. pombe RE007 Vpr strain | 0.21% of 360,000 active | Potency, µM (highest dose often 92.2 µM), inactives show at the top dose activity change, negative = less growth, actives largely listed as inhibitors | S. pombe RE007 Vpr strain, BacTiter-Glo ATP luminescence, 24 h; active = well fitted falling curve with a large enough effect; inconclusive = small, poorly fitted or top-dose-only effect; inactive = no such curve, though single readings can be large or run the other way; note: potency is the fitted concentration of half-maximal effect; nearly all actives have a fitted effect of over 50% in size
#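 Fission yeast RE007 carrying one integrated HIV-1 vpr copy, seeded at OD 0.01 in PMG+AL medium with 23 nL pinned compound. Grown 24 h at 30 degrees; viability read by BacTiter-Glo luminescence after 5 min.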
# FBPA Giardia inh: Giardia lamblia aldolase inhibition | A8B2U2 | purified Giardia FBPA | Potency, µM (top dose mostly 59.6 µM), inactives show top-dose activity, negative = inhibition, actives largely listed as inhibitors | 0.71% of 290,000 active | AID 2451; note: potency is the fitted concentration of half-maximal effect; nearly all actives have a fitted effect of over 55% in size
# Target sequence (A8B2U2 whole entry, looked up): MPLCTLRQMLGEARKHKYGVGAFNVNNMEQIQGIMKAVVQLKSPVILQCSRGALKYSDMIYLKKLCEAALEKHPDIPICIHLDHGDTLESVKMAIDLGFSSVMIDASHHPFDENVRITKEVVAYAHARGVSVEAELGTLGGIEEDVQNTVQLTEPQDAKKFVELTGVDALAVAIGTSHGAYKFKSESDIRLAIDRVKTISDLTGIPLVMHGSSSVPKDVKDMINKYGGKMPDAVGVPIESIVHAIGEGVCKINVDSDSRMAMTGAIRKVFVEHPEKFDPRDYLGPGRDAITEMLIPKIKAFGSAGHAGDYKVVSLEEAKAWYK
#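 40 nM FBPA preincubated 10 min at RT with compound (up to 57.5 uM final), then substrate plus GAPDH/TPI/NAD/arsenate coupling and diaphorase/resazurin added. Fluorescence read after 20 min at RT, 525/598 nm.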
# FMDV inh: foot and mouth disease virus antiviral activity | 1.2% of 410,000 active | FMDV antiviral cell-based qHTS | AID 1159524 | Potency, µM (titrated, usually from 57.9 µM), without a hit: at the highest dose activity change, negative = inhibition, usual class: inhibitors; calls by dose curve; tested in HEK293T cells; note: read-out not given here; potency is the fitted concentration of half-maximal effect; nearly all actives have a fitted effect of over 45% in size
# Sm TGR block: inhibitors of Schistosoma mansoni thioredoxin glutathione reductase. Q962Y6. purified TGR, DTNB reduction, TNB absorbance 405 nm. Potency, µM (doses to about 114 µM), without a hit: at the top dose activity change, negative = inhibition, usual class: inhibitors. 3% of 360,000 active. AID 485364; note: potency is the fitted concentration of half-maximal effect; nearly all actives have a fitted effect of over 60% in size
#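 Kinetic colorimetric format: TGR-catalysed, NADPH-driven DTNB reduction monitored via TNB absorbance. Enzyme dispensed at 20 nM; compound exposure 15 min at room temperature before reaction start.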
# HCMV antiviral: blocks human cytomegalovirus replication; 4.5% of 410,000 active; HFF cells, HCMV-luciferase reporter, 72 h; stronger effect = lower value; activity change, negative = inhibition, % at 57.5 µM; in the data active = activity change below about -60%; inconclusive = no clear call, values can overlap the other calls; inactive = above about -39%
#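 After 16 h attachment at 37C, HFF cells received test compound and HCMV-luciferase (1 PFU/cell); reporter luminescence read 72 h later, data normalized against buffer-only and known inhibitor Salinomycin.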
# Tb PYK inh: blocks Trypanosoma brucei pyruvate kinase | 0.12% of 410,000 active | TbPYK enzyme, Kinase-Glo Plus ATP luminescence, 45 min | Potency, µM (top dose mostly 76.8 µM), for inactives: top-dose activity, negative = inhibition, most hits filed as inhibitors | Q57TT1; note: potency is the fitted concentration of half-maximal effect; nearly all actives have a fitted effect of over 50% in size
#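 Screened from lowest to highest concentration, compounds were pinned into TbPYK/substrate mixtures, and ADP (130 uM final) was added. Plates sat at room temperature for 45 min prior to Kinase-Glo Plus detection by luminescence.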
# * marks the source's active call; other numbers are inactive results; u = inconclusive; x = no result shown; ! = repeats disagree. Unless noted, calls come from the whole dose curve; as a rule, active = well fitted curve in the direction sought with a large enough effect; inconclusive = small, poorly fitted or top-dose-only effect, or another doubt; inactive = no such curve, though single readings can be large; an effect the other way counts as inactive or inconclusive. % is set by controls: 0 for no effect and ±100 for the full control effect.
SMILES,RE007 growth inh,FBPA Giardia inh,FMDV inh,Sm TGR block,HCMV antiviral,Tb PYK inh
COc1cc2c(c(OC)c1OC)-c1c(cc3c(c1OC)OCO3)C[C@@H](C)[C@](C)(O)C2,x,x,x,x,x,-8%
Cc1c(-c2ccccc2)c(-c2ccc(OCCN(C)C)cc2)n2ccccc12,-9%,x,-2%,x,-74*,1%
Cn1cc([N+](=O)[O-])c(C(=O)Nc2ccc(C(=O)N3CCCCC3)cc2)n1,1%,1%,13%,8%,-34,2%
CCCSC(=S)c1c(C)[nH]n(-c2ccccc2)c1=O,-17%,-6%,4%,u,-79*,3%
COc1ccc(NC(=O)COc2ccc(-n3cnnn3)cc2)cc1OC,-2%,x,-25%,1%,-6,-15%
Cc1[nH]nc2c1C(Cc1ccccc1)C(C#N)=C(N)O2 (stereo not given),5%,9%,4%,20µM*,24,-1%
Cc1cccc2sc(N(CCCN(C)C)C(=O)CCc3ccccc3)nc12,-17%,-2%,-12%,-10%,-72*,-7%
COc1ccc(N(C(=O)c2ccccc2C)S(=O)(=O)c2cccs2)cc1,-1%,-6%,19%,2%,-77*,-13%
COc1cccc(C2CC(=O)Nc3c2c(=O)n(C)c2ncnn32)c1OC (stereo not given),x,x,-12%,-4%,7,2%
Oc1ccc(C[C@H]2CNC(=S)N2CC2CCCN2C[C@H](Cc2ccc(O)cc2)N2C[C@H](Cc3ccc(O)cc3)N(CC3CCCCCC3)C2=S)cc1 (stereo not given in full),9%,x,u,x,-67*,-6%
COc1cc(OC)cc(-c2cc3nc(C)c(CCC(=O)NCc4ccccc4)c(C)n3n2)c1,-12%,-7%,5.6µM*,-12%,-69*,1%
CCC(C)SCc1nc2ccccc2[nH]1 (stereo not given),-11%,-6%,2%,2%,-63*,-7%
Cc1oc(-c2ccc(Cl)cc2)cc1C(=O)O,-4%,9%,-1%,0%,120,-5%
COc1cccc(N2CCN(c3ncnc4c3nc3n4CCCCC3)CC2)c1,x,x,11µM*,-1%,-99*,-10%
Nc1ccc(C(=O)Nc2ccc(OC(F)(F)C(F)F)c(NC(=O)c3ccc(N)cc3)c2)cc1,-10%,-5%,57%,3%,-68*,4%
CC(C)(C)c1ccc(S(=O)(=O)N2CCN(Cc3cc4c(cc3O)OCO4)CC2)cc1,9%,x,-15%,2.8µM*,-23,6%
CCOc1ccc(N2CC(c3nc4ccccc4n3CCCOc3ccccc3OC)CC2=O)cc1 (stereo not given),x,x,-15%,1%,4,-1%
COc1cc2c(C(=O)N3CCN(c4ccccc4)CC3)c(C)oc2cc1Br,3%,-2%,20µM*,3%,-5,5%
Cc1oc(-c2ccc(C(=O)Nc3cccc(C(F)(F)F)c3)cc2)nc1CSc1ccccc1,x,x,u,15%,-98*,0%
CC(C)c1[nH]nc2c1C(c1cccc(C(F)(F)F)c1)N(c1ccccc1)C2=O (stereo not given),x,x,x,x,-33,x
CC(=O)N1CCc2cc(CNS(=O)(=O)c3ccc(Cl)s3)ccc21,x,x,20%,-3%,27,0%
CCOc1cccc(-c2c(C(=O)N/N=C(\C)c3ccccn3)nnn2-c2nonc2N)c1,3%,x,-9%,-5%,-69*,1%
Cc1ccc2c(c1)c1c3n2CCN=C3CCC1,-17%,-6%,1%,-20%,42,5%
CN1CCc2nc(SCc3ccc(Cl)cc3)c(C#N)c(-c3cccs3)c2C1,-5%,x,-11%,x,-109*,-6%
COC(=O)c1cc2oc(C)cc2n1CC(=O)Nc1ccc(C)cc1C,x,x,-6%,-4%,-20,-12%
SMILES,RE007 growth inh,FBPA Giardia inh,FMDV inh,Sm TGR block,HCMV antiviral,Tb PYK inh
Cc1cccnc1NC(=O)CCCc1c[nH]c2ccccc12,-1%,x,12%,-1%,15,3%
O=C(CSc1nc2ccsc2c(=O)n1Cc1ccccc1Cl)NCc1ccc(F)cc1,x,x,9%,-4%,-13,-3%
Cc1cccc(NC(=S)NC(=O)C2CC2)c1,x,x,x,35µM*,x,x
COc1ccc(OCC(=O)Nc2ccc3c(c2)nc(CCN2CCC(C)CC2)n3C)cc1,-9%,x,11%,-5%,-27,0%
c1ccc2c(C[C@@H]3CNCCN3CC3CCCCC3)cccc2c1,7%,x,-17%,-10%,-63*,-1%
COc1cc(OC)c(OC)cc1CNCc1ccc2c(c1)OCO2,-18%,u,3%,45µM*,-12,18%
O=C(COC(=O)CCOc1ccccc1)NCc1ccco1,16%,1%,-20%,35µM*,-12,-3%
O=C(Nc1ccc2c(c1)CCCN2C(=O)c1cccs1)c1ccccc1,-1%,5%,-15%,-2%,-36,-20%
NC1(C(=O)O)CCCCC1,x,1%,x,x,x,x
CCN(CC)C(=O)C(=O)c1cn(CC(=O)N2CCc3ccccc3C2)c2ccccc12,8%,1%,-16%,45µM*,u,-2%
CCCS(=O)(=O)NCc1c(C)ncc2c1CCN(C(=O)c1c(F)ccc(F)c1F)C2,x,x,-8%,x,x,x
COCCNCc1nc2sc(C)c(-c3ccccc3)c2c(=O)[nH]1,-20%,u,-10%,1%,-101*,11%
CC1CCC(C(C)C)C(OCC(O)CNC(C)(C)C)C1 (stereo not given),-15%,-1%,-11%,-1%,-76*,3%
O=C(Nc1ccc(F)cc1F)c1noc2c1CCc1ccccc1-2,x,x,18%,9%,85,-2%
CCN(CC)Cc1c(C(=O)N2CCc3ccccc3C2)nc2ccc(Cl)cn12,-17%,-1%,4%,-30%,4,-2%
CCCCC/C=C\C/C=C\CCCCCCCC(=O)NC(C)C(=O)O (stereo not given),x,4%,x,x,x,x
CCN(CC)S(=O)(=O)c1ccc2c(c1)N(CC(=O)N1CCN(c3cccc(Cl)c3)CC1)C(=O)CO2,x,x,-30%,u,-22,-15%
COC(=O)C1=C(C)NC(=O)NC1c1ccc(-c2ccc(Cl)cc2)o1 (stereo not given),4%,6%,-27%,14µM*,u,2%
COc1ccc(CC(=O)Nc2sc3c(c2C(=O)Nc2ccc(C)cc2)CCCCC3)cc1,x,x,9%,-7%,u,-23%
N#CC(c1ccccc1)c1ccc2c(C(F)(F)F)cc(C(F)(F)F)nc2n1 (stereo not given),-20%,-14%,u,24%,-104*,-19%
COc1ccc(OCCNC(=O)c2cccc(Oc3ccc(C(F)(F)F)cc3[N+](=O)[O-])c2)cc1,x,1%,u,-9%,-66*,-5%

# Bioassay records deposited in PubChem by National Center for Advancing Translational Sciences (NCATS).
